# In PubChem BioAssay AID2061320 (National Center for Advancing Translational Sciences (NCATS), 2025):
# Records with an inconclusive call do not appear. Active and inactive are the calls of the source. The call rests on the fitted dose curve; in most records, active means well fitted inhibition curve with a large enough effect; inconclusive means small, poorly fitted or top-dose-only effect; inactive means flat fitted curve, though single readings scatter.
# Assay: Identification of antibody-drug conjugate (ADC) payloads which are substrates of ATP-binding cassette drug efflux transporters: ABCG2-H460-MX20 cell line
# Conditions: H460-MX20 (ABCG2) viability, CellTiter-Glo, 48 h; series mostly up to 28.7 µM
# Description: Antibody-drug conjugates (ADCs) feature an antibody recognizing a specific protein joined to a potent toxic payload. Numerous antibody-drug conjugates have received FDA approval; however, clinical resistance arises. Resistance mechanisms include decreased expression or mutation of the antibody target, impaired payload release, or increased expression of ATP-binding cassette (ABC) efflux transporters associated with multidrug resistance. We therefore sought to characterize the interaction of ABC multidrug transporters with ADC payloads. We performed a high-throughput screen with 27 common ADC payloads using cells lines expressing ABC transporters P-glycoprotein (P-gp, encoded by ABCB1) or ABCG2 (encoded by ABCG2). Confirmatory assays were also performed using cells transfected to express P-gp, ABCG2, or MRP1 (encoded by ABCC1). Several commonly used ADC payloads were substrates of P-gp, including calicheamicin gamma1, monomethyl auristatin E, DM1, and DM4. All the pyrrolobenzodiazepines tested - SJG136, SGD-1882, SG2057, and SG3199 - were substrates of P-gp, ABCG2, and MRP1. […] These findings highlight the risk of transporter-mediated resistance with certain ADC payloads and underscore the importance of selecting payloads that evade ABC transporter recognition in future ADC development.
# HEK-293 cells were transfected with empty vector (pcDNA) or vector containing the human ABCB1 (MDR-19), ABCG2 (R-5), or ABCC1 gene (MRP1) and were maintained in EMEM with 2 mg/mL G418 added to maintain transporter expression. The HeLa derivative KB-3-1 and the P-gp overexpressing KB-8-5-11 subline were maintained in DMEM; KB-8-5-11 additionally received 100 ng/mL colchicine. H460 parental cells were obtained from the Division of Cancer Treatment and Diagnosis Tumor Repository, National Cancer Institute at Frederick, MD and were cultured in RPMI. The ABCG2 expressing subline H460 MX20 was generated by selecting H460 cells in 20 nM mitoxantrone. Media in all cases was supplemented with 10% FBS and 1% penicillin-streptomycin. We explored 27 common ADC payloads, in two orthogonal, paired cell line sets-a drug selected and transfected set for each transporter--to identify substrates of the ABC transporters P-gp and ABCG2. Compounds were sourced from Levena Biopharma (San Diego, CA), Selleck Chem (Houston, TX), ChemieTek (Indianapolis, IN), or Microsource Discovery Systems (Gaylordsville, CT). Screening was performed as previously described. Briefly, cells were plated at a density of 500 cells/well in 1536 well plates with compounds added using a 1536-head pin tool (Kalypsys, San Diego CA). Cells were incubated with cytotoxic drugs and processed with CellTiter Glo reagent (Promega, Madison, WI) to determine viability after 48 hours. P-gp substrates were identified by comparing compound activity between paired sets of low-expressing (sensitive) and over-expressing (resistant) cell lines.
row,SMILES,Potency
1,COc1cccc2c1C(=O)c1c(O)c3c(c(O)c1C2=O)C[C@@](O)(C(=O)CO)CC3OC1CC(N2CCOC(OC)C2)C(O)C(C)O1 (stereo partly specified),8.4 nM (active)
2,COc1cc2cc(c1Cl)N(C)C(=O)C[C@H](OC(=O)[C@H](C)N(C)C(=O)CCS)[C@]1(C)OC1[C@H](C)C1C[C@@](O)(NC(=O)O1)[C@H](OC)/C=C/C=C(\C)C2 (stereo partly specified),15000 nM (active)
3,COc1cc2cc(C(=O)N3C[C@@H](CCl)c4c3cc(O)c3ccccc43)[nH]c2c(OC)c1OC,2.1 nM (active)
4,CC[C@H](C)[C@@H]([C@@H](CC(=O)N1CCC[C@H]1[C@H](OC)[C@@H](C)C(=O)N[C@H](C)[C@@H](O)c1ccccc1)OC)N(C)C(=O)[C@@H](NC(=O)[C@H](C(C)C)N(C)C)C(C)C,598 nM (active)
5,CC[C@H](C)[C@H](NC(=O)[C@H]1CCCCN1C)C(=O)N(C)[C@H](C[C@@H](OC(C)=O)c1nc(C(=O)N[C@@H](Cc2ccccc2)C[C@H](C)C(=O)O)cs1)C(C)C,inactive
6,CC[C@H](C)[C@@H]1NC(=O)CNC(=O)[C@H]2Cc3c([nH]c4cc(O)ccc34)S(=O)C[C@H](NC(=O)CNC1=O)C(=O)N[C@@H](CC(N)=O)C(=O)N1C[C@H](O)C[C@H]1C(=O)N[C@@H]([C@@H](C)[C@@H](O)CO)C(=O)N2 (stereo partly specified),1060 nM (active)
